Measurements taken from PMC4336329 (PLoS ONE, 2015).
The campaign covered roughly 310,000 compounds. About 14,000 (4.5%) showed an effect of 50% or more. Effects have a minus sign here. What follows is part of a selection rich in strong results, with near analogues and random picks from the rest.

Each compound was assayed against human ether-à-go-go-related gene (hERG) potassium channel (human, UniProt Q12809) (assay: primary screen, population patch clamp on CHO cells stably expressing hERG; higher = less effect of the substance).
human ether-à-go-go-related gene (hERG) potassium channel, sequence (Q12809 whole entry, looked up): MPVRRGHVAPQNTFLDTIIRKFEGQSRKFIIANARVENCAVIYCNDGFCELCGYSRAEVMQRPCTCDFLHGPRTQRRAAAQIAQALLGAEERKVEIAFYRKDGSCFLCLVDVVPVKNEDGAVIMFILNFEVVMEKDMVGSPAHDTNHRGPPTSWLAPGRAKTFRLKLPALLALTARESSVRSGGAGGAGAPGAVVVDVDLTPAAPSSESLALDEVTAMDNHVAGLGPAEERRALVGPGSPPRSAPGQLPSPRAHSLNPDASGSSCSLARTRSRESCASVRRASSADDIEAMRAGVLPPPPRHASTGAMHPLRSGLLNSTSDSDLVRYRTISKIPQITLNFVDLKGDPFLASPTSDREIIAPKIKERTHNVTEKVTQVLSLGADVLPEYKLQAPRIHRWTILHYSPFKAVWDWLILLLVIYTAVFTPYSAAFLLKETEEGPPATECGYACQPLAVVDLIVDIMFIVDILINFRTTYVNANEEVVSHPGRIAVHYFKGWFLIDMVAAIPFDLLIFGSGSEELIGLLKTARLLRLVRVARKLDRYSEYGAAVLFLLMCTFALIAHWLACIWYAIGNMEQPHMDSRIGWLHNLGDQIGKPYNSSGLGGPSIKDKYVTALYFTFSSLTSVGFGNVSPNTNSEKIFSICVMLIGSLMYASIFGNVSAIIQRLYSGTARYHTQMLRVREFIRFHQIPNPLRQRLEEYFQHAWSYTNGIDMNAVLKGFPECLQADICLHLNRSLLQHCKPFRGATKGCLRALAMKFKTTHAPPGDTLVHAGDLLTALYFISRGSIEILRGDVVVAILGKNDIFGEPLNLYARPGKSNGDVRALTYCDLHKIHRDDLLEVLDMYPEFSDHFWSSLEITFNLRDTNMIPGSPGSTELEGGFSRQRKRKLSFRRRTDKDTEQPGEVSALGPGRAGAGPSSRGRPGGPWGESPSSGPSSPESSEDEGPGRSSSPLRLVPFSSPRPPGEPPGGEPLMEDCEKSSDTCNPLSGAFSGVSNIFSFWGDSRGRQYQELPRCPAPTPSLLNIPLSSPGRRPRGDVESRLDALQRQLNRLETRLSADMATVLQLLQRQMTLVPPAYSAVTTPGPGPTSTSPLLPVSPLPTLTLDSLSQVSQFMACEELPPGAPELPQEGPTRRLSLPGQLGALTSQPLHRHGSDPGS
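Note: peak tail current of the secondary pulse compared with the same well before compound.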

First: CC12CCC(C(=O)N(CC(O)CN3CCN(Cc4ccccc4)CC3)C1=O)C2(C)C.Cl (stereo not drawn)
Second: O=C(C1CCC(=O)N1Cc1ccccc1Cl)N1CCC2(CC1)OCCO2 (stereo not drawn)
The “hERG current change (%, negative = inhibition) at 10uM” value of the first is higher: -6.03% for the first, -29.7% for the second.

First: COc1ccc(CN2CCNC(=O)C2CC(=O)NCCCC2CCCC2)c(C)c1C (stereo not drawn)
Second: COc1ccc(CN2CCNC(=O)C2CC(=O)NC2CCCCCCC2)cc1C (stereo not drawn)
The “hERG current change (%, negative = inhibition) at 10uM” value of the first is lower: 5.39% for the first, 15.8% for the second.

Compared with CC(CNS(=O)(=O)c1ccc2c(c1)CC(=O)N2C)c1ccccc1 (stereo not drawn), CC(=O)N1N=C(c2ccccc2)CC1c1cccc([N+](=O)[O-])c1 (stereo not drawn) is lower in “hERG current change (%, negative = inhibition) at 10uM” value: -12.3% for the first, -27.3% for the second.

First: COc1cccc(NC(=O)CN(C)C(=O)c2cc(C)oc2C)c1
Second: COc1cccc(C(=O)NCc2cccnc2)c1
The “hERG current change (%, negative = inhibition) at 10uM” value of the first is higher: 6.56% for the first, 1.54% for the second.

Going from Cc1cc2cc(CNC(=O)c3ccc4c(c3)OCO4)ccc2[nH]1 to COc1ccccc1N(C)S(=O)(=O)c1ccc(C(=O)OC(C)C(=O)NCc2ccc3c(c2)OCO3)cc1 (stereo not drawn), the “hERG current change (%, negative = inhibition) at 10uM” value falls from -1.85% to -41.6%.

Going from O=c1[nH]c2ccc(Br)cc2c(-c2ccccc2)c1N1CCOCC1 to O=c1[nH]c2ccc(Br)cc2c(-c2ccccc2)c1CN1CCOCC1, the “hERG current change (%, negative = inhibition) at 10uM” value falls from 7.5% to -65.7%.

Going from Cc1ccc2[nH]c(=O)c(CN3CCCCC3)c(-c3ccccc3)c2c1 to Cc1ccc2[nH]c(-c3ccccc3)c(CN3CCCC3)c(=O)c2c1, the “hERG current change (%, negative = inhibition) at 10uM” value rises from -53.6% to -12.2%.

Going from O=c1[nH]c2ccc(Cl)cc2c(-c2ccccc2)c1CN1CCOCC1 to Cc1ccc2[nH]c(=O)c(CC(=O)O)c(-c3ccccc3)c2c1, the “hERG current change (%, negative = inhibition) at 10uM” value rises from -14.7% to 17.7%.

Going from CCc1ccc2[nH]c(C)c(CN3CCCCCC3)c(=O)c2c1 to Cc1[nH]c2ccc(Br)cc2c(=O)c1CN1CCCCCC1, the “hERG current change (%, negative = inhibition) at 10uM” value falls from -46.9% to -64.3%.

First: Cc1[nH]c2ccc(Br)cc2c(=O)c1CN1CCOCC1
Second: Cc1c(Cl)cccc1N=C1SCCN1C(=O)CN1C(=O)NC2(CCCC2)C1=O
The “hERG current change (%, negative = inhibition) at 10uM” value of the first is lower: -27.2% for the first, -16.5% for the second.

Going from CC(C)(C)c1cc(=O)[nH]c(SCc2ccccc2)n1 to Cc1occc1-c1nnc(SCC(=O)NC(C)(C)C)n1C(C)c1ccccc1 (stereo not drawn), the “hERG current change (%, negative = inhibition) at 10uM” value falls from 17.3% to -11.8%.

First: OCC1CO1 (stereo not drawn)
Second: CCn1c(SCC(=O)OC)nnc1C1CCCCC1
The “hERG current change (%, negative = inhibition) at 10uM” value of the first is higher: 15.8% for the first, 6.57% for the second.

First: Cn1c(O)c(N=NC(=O)CNC(=O)c2cccnc2)c2ccccc21
Second: CCOC(=O)c1c(O)c2ccccc2n(C)c1=O
The “hERG current change (%, negative = inhibition) at 10uM” value of the first is lower: 15.1% for the first, 27.7% for the second.

Going from CCOc1ccc(NC(=O)CSc2n[nH]c(N)n2)c([N+](=O)[O-])c1 to O=C(CSc1nc2[nH]ncc2c(=O)[nH]1)Nc1cccc(Cl)c1, the “hERG current change (%, negative = inhibition) at 10uM” value rises from -6.62% to 4.2%.

Compared with O=C1CSC(c2cn(-c3ccccc3)nc2-c2cc3ccccc3oc2=O)N1Cc1ccccc1 (stereo not drawn), Cc1occc1-c1nnc(SCC(=O)Nc2ccccc2)n1C(C)c1ccccc1 (stereo not drawn) is lower in “hERG current change (%, negative = inhibition) at 10uM” value: 5.85% for the first, -37.6% for the second.

Compared with CN(C)c1nccc(N(Cc2ccccc2)Cc2ccccc2)c1C#N, CN(C)c1ccnc(N(Cc2ccccc2)Cc2ccccc2)c1C#N.Cl is higher in “hERG current change (%, negative = inhibition) at 10uM” value: -58.3% for the first, -6.74% for the second.

First: CN(C)CCN(Cc1ccccc1)c1ccnc(N(C)C)c1C#N
Second: Cc1occc1-c1nnc(SCC(=O)Nc2nccs2)n1CCc1ccccc1
The “hERG current change (%, negative = inhibition) at 10uM” value of the first is higher: -26.7% for the first, -60.3% for the second.

First: O=C(C1CC1)N1CCc2cc(Br)cc(S(=O)(=O)N3CCCCCC3)c21
Second: CC(=O)N1N=C(c2ccc([N+](=O)[O-])cc2)CC1c1ccccc1Cl (stereo not drawn)
The “hERG current change (%, negative = inhibition) at 10uM” value of the first is higher: -16.5% for the first, -66% for the second.

Compared with O=C(N/N=C/c1ccncc1)c1ccc(OCc2ccccc2)cc1, O=C(N/N=C/c1ccoc1)c1ccccc1Br is higher in “hERG current change (%, negative = inhibition) at 10uM” value: -0.12% for the first, 16.9% for the second.

Compared with O=C1NC(=O)/C(=C\c2ccc(Sc3ccc(Cl)cc3)o2)N1, CC(=O)N1N=C(c2ccc(Cl)cc2)CC1c1ccc([N+](=O)[O-])cc1 (stereo not drawn) is higher in “hERG current change (%, negative = inhibition) at 10uM” value: 2.37% for the first, 11.8% for the second.

Going from Oc1ccc(/C=N/Nc2nc(-c3cccnc3)nc3ccccc23)c(O)c1 to CCC(=O)N1N=C(c2ccccc2)CC1c1ccccc1 (stereo not drawn), the “hERG current change (%, negative = inhibition) at 10uM” value rises from -2.97% to 2.71%.

Compared with COc1ccc(-c2occ(C(=O)O)c2C(=O)O)cc1, COc1ccc(C2=NN(C(=O)CCC(=O)O)C(c3ccc([N+](=O)[O-])cc3)C2)cc1 (stereo not drawn) is higher in “hERG current change (%, negative = inhibition) at 10uM” value: -3.07% for the first, 10.2% for the second.

Going from CCn1cc([N+](=O)[O-])c(C(=O)N2N=C(c3ccccc3)CC2c2ccc([N+](=O)[O-])cc2)n1 (stereo not drawn) to CCC(=O)N1N=C(c2ccccc2)CC1c1ccc([N+](=O)[O-])cc1 (stereo not drawn), the “hERG current change (%, negative = inhibition) at 10uM” value falls from -37.2% to -53.4%.

First: CC(=O)N1N=C(c2ccccc2)CC1c1ccccc1[N+](=O)[O-] (stereo not drawn)
Second: COc1ccc(C2CC(c3ccc([N+](=O)[O-])cc3)=NN2C(C)=O)cc1 (stereo not drawn)
The “hERG current change (%, negative = inhibition) at 10uM” value of the first is higher: 2.95% for the first, -64.5% for the second.

Compared with O=C(O)CCC(=O)N1N=C(c2cccs2)CC1c1cccc([N+](=O)[O-])c1 (stereo not drawn), CC(=O)N1N=C(c2cccs2)CC1c1cccc([N+](=O)[O-])c1 (stereo not drawn) is lower in “hERG current change (%, negative = inhibition) at 10uM” value: 20% for the first, -51.6% for the second.

First: COc1ccc(C2CC(c3ccc(Cl)cc3)=NN2C(C)=O)cc1 (stereo not drawn)
Second: COc1ccc(OC)c(/C=N/NC(=O)c2cnccn2)c1
The “hERG current change (%, negative = inhibition) at 10uM” value of the first is lower: -23.5% for the first, 1.45% for the second.

First: O=C(O)CC1S/C(=N/N=C/C=C/c2ccccc2)NC1=O (stereo not drawn)
Second: COc1ccccc1CNC(=O)C(=O)NCC1OCCN1C(=O)c1cccs1 (stereo not drawn)
The “hERG current change (%, negative = inhibition) at 10uM” value of the first is lower: 0.632% for the first, 3.96% for the second.

Compared with Cc1ccc(-n2c(C)c(C)c3c(NCCO)ncnc32)cc1, Cc1csc(NC(=O)CSc2nnc(-c3ccoc3C)n2C(C)c2ccccc2)n1 (stereo not drawn) is lower in “hERG current change (%, negative = inhibition) at 10uM” value: 6.27% for the first, -74.1% for the second.

Compared with CSc1nsc(SCC(=O)Nc2nc3ccccc3s2)n1, CCn1c(SCC(=O)Nc2nccs2)nnc1-c1ccco1 is lower in “hERG current change (%, negative = inhibition) at 10uM” value: 9.66% for the first, -10.7% for the second.

Going from Cn1c(=O)[nH]c2nnc(-c3ccc(Cl)c(Cl)c3)nc2c1=O to CCn1c(SCC(=O)Nc2nc(C)cs2)nnc1-c1ccoc1C, the “hERG current change (%, negative = inhibition) at 10uM” value falls from 8.52% to -1.96%.

Compared with Cc1c(C(=O)N/N=C/c2ccc(-c3ccccc3[N+](=O)[O-])o2)sc(N)c1C#N, Cc1csc(NC(=O)CSc2nnc(Cc3cccn3C)n2CCc2ccccc2)n1 is lower in “hERG current change (%, negative = inhibition) at 10uM” value: 12.1% for the first, -4.35% for the second.

Compared with CCc1ccc(NC(=S)NCC2CCCN2CC)cc1 (stereo not drawn), CCc1nc(SCc2ccc(Cl)cc2)n[nH]1 is higher in “hERG current change (%, negative = inhibition) at 10uM” value: -32.2% for the first, 12% for the second.

First: Cn1cccc1Cc1nnc(SCC(=O)Nc2nccs2)n1CCc1ccccc1
Second: Cc1csc(NC(=O)CSc2nnc(-c3ccoc3C)n2CCc2ccccc2)n1
The “hERG current change (%, negative = inhibition) at 10uM” value of the first is higher: -9.58% for the first, -59.7% for the second.
